Sampled rows, rich in hits. Any-hit rate of the full collection: about 10%.
HPGD block: blocks human HPGD enzyme activity | purified HPGD, NADH fluorescence kinetic, PGE2 substrate | Potency, µM, for inactives: at the highest dose activity change, negative = inhibition, hits mostly inhibitors | P15428 | 4.3% of 150,000 active; note: potency is the fitted concentration of half-maximal effect
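20 nM HPGD preincubated 15 min at room temperature with compound in 50 mM Tris-HCl pH 8, 0.01% Tween 20. Started with 1 mM NAD+ and 30 uM prostaglandin E2; NADH fluorescence (360/450 nm) read 5 times over 30-s intervals, last minus first.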
KinaseGlo FLuc: blocks Kinase-Glo luciferase, a counter-screen artifact; Q27757; Kinase-Glo luciferase, ATP luminescence, 8 min; Potency, µM (top dose mostly 38.3 µM), inactives show top-dose activity change, negative = inhibition, usual class: inhibitors; 0.28% of 200,000 active; active = well fitted inhibition curve with a large enough effect; inconclusive = small, poorly fitted or top-dose-only effect; note: potency is the fitted concentration of half-maximal effect; nearly all actives have a fitted effect of over 60% in size
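Substrate mix (final 50 mM imidazole pH 7.2, 50 mM KCl, 7 mM MgCl2, 10 uM ATP, 0.01% Tween 20, 0.05% BSA) plus pin-tool compound, then Kinase-Glo detection mix; 8 min ambient, luminescence read.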
IMPase cell inh: IMPase inhibition in cells | 120,000 tested, under 10 active | P97697 | inhibition (IP1 accumulation), % at 46.1 µM | CHO-M1 cells, IP1 accumulation, HTRF TR-FRET ratio | AID 901; active = well fitted curve in the direction sought with a large enough effect in the signal ratio, not every such curve was filed as active; inconclusive = small, poorly fitted or top-dose-only effect, or a change in a side signal; inactive = no such curve, though single readings can be large or run the other way; the % refers to the signal ratio;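 note: cells stimulated with carbachol in lithium chloride buffer; plate controls were DMSO basal wells for no effect and reference inhibitor wells for full effect; higher means more IMPase inhibition seen as more IP1 and lower FRET ratio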
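CHO-M1 cells (CHO stably expressing M1 receptor), compound up to 46 uM final, stimulated with carbachol (50 uM as added) in buffer with 50mM LiCl, pH 7.4, 30 min at 37C. Cytosolic IP1 read by TR-FRET; AC50 from Hill fits.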
ALDH1A1 inh: inhibitors of human aldehyde dehydrogenase 1A1; Potency, µM (series often up to 75.3 µM), without a hit: at the top dose activity, negative = inhibition, most hits filed as inhibitors; Purified ALDH1A1, NADH fluorescence, propionaldehyde substrate; 7.3% of 220,000 active; AID 1030; P00352;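 note: potency is the fitted concentration of half-maximal effect; plate controls were no enzyme wells and a reference inhibitor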
Target sequence (P00352 whole entry, looked up): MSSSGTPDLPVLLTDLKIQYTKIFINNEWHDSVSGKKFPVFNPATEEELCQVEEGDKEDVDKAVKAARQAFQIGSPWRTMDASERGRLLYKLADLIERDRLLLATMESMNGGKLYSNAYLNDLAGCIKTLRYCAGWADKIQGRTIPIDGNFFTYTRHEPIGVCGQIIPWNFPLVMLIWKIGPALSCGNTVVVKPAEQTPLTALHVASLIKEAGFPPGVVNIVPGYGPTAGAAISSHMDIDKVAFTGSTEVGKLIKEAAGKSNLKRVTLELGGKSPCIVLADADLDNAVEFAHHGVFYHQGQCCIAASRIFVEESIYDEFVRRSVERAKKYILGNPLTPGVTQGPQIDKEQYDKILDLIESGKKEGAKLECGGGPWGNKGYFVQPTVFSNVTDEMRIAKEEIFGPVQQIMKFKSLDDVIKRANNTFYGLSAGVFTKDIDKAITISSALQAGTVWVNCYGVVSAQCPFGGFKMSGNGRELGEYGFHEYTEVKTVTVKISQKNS
Lamin A splicing: modulators of lamin A splicing | HeLa LMNA splicing GFP/RFP minigene ratio, 48 h | Potency, µM (highest dose often 46.1 µM), without a hit: at the highest dose ratio change, negative = inhibition, actives largely listed as inhibitors | 0.01% of 200,000 active; active = well fitted inhibition curve with a large enough effect in the signal ratio, with a control signal flat, not every such curve was filed as active; inconclusive = small, poorly fitted or top-dose-only effect, or effect the other way, or a change in a side signal; the % refers to the signal ratio; note: potency is the fitted concentration of half-maximal effect
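S3 HeLa stable clones carrying a lamin A-EGFP splicing minigene plus DsRed2 were seeded at 600 cells/well in Opti-MEM with 2% FBS, pin-dosed and incubated 48 h at 37°C. Acumen cytometry (488 nm) gave the GFP/RFP total-intensity ratio.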
PNC inhibitor: blocks assembly of the perinucleolar compartment | PC3M PTB-GFP, PNC prevalence imaging, 16 h; active compounds read low | activity change (PNC), negative = inhibition, % at 10 µM | 3.1% of 140,000 active;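 active = readout at or below -70, meaning at least 70% loss of cells showing the perinucleolar compartment, a nuclear body marking cancer cells; inconclusive = readout between -30 and a set limit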;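 note: plate controls were DMSO wells for no effect and camptothecin positive control wells for full effect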
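PC3M cells stably expressing PTB-GFP, 750–1000 cells/well, treated 16 h at 37 °C with compound (23 nl of library stock), in duplicate. After paraformaldehyde fixation and Hoechst stain, imaged at 20x; PNC prevalence scored by image analysis.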
Numbers without * were called inactive; ? = inconclusive; / = no result given; [ ] = dose if it differs, or a comment. Unless noted, calls come from the whole dose curve; as a rule, active = well fitted inhibition curve with a large enough effect (not every such curve was filed as active); inconclusive = small, poorly fitted or top-dose-only effect, or another doubt; inactive = no such curve, though single readings can be large or run the other way. Unless noted, % is set by controls: 0 for no effect and ±100 for the full control effect.

SMILES | HPGD block | KinaseGlo FLuc | IMPase cell inh | ALDH1A1 inh | Lamin A splicing | PNC inhibitor
O=C(OCc1cc2ccccc2[nH]c1=O)c1ccco1 | -21.5% | 2.5% | -4.2 | ? | -13.6% | ?
NS(=O)(=O)c1ccc(CCNC(=O)Cc2c[nH]c3ccccc23)cc1 | 1.7% | 1.8% | / | 22.6% | 0.1% | 64.7
COCCn1c(SCC(=O)c2ccccc2)nc2ccccc2c1=O | / | -9.1% | / | 17.8µM* | 6.5%[46 µM] | /
CC(C)c1nn2c(=O)cc(COC(=O)c3ccccc3NC(=O)c3cccc(Cl)c3)nc2s1 | / | / | / | / | -2.9%[46 µM] | /
Cc1ccccc1NC(=S)NCc1ccc2[nH]c3c(c2c1)CCCC3 | 20µM* | 1.8% | / | ? | ? | 25.4
CCn1c(=O)cc(OCC(=O)N2CCN(c3cccc(C(F)(F)F)c3)CC2)c2ccccc21 | ? | -5.0% | -6.7 | 11.2µM* | 1.7% | -5.5
Cc1cc(C)cc(NC(=S)Nc2cccc3cnccc23)c1 | / | 2.1% | / | 11.2µM* | / | /
Cc1nn(CCC(=O)NNC(=S)NCC(C)C)c(C)c1Br | -4.7% | -3.1% | 1.5 | 9.1% | -16.3% | -111.7*
CCOc1cccc(/C(O)=C2/C(=O)C(=O)N(CCOC)C2c2ccco2)c1 (centres undefined) | -22.2% | 2.3% | -1.7 | 25.1µM* | 13.3% | 48.5
O=C(Cn1nnc(-c2ccccc2)n1)N/N=C/c1cc([N+](=O)[O-])ccc1O | 14.1µM* | 2.9% | -5.3 | ? | -10.6% | ?
Cc1ccc(-c2csc3ncnc(Oc4ccc5c(C)cc(=O)oc5c4)c23)cc1 | ? | -0.5% | / | -1.0% | ? | ?
CCc1cccc(OCC(=O)Nc2ccc(S(=O)(=O)Nc3cc(C)nc(C)n3)cc2)c1 | / | / | 1.7 | / | / | /
C=CCN1C(=O)C2(/C(=C(\O)c3ccc4c(c3)OCCO4)C(=O)C(=O)N2CCCOC)c2ccccc21 (centres undefined) | -18.1% | -0.8% | -20.8 | 2.82µM* | 5.4% | -96.4*
Cc1cccc(NC(=O)/C=C/c2cccs2)n1 | 28.2µM* | 12.6µM* | 1.4 | ? | -9.5% | 12.1
CCOC(=O)C1CCCN(Cc2cc(Br)ccc2OC)C1 (centres undefined) | -2.6% | 0.4% | 12.8 | 10µM* | -2.8% | 39.4
Cc1ccc(C(=O)c2oc3ccccc3c2NC(=O)c2cc(-c3ccccc3)on2)cc1 | / | / | / | / | 11.1%[46 µM] | /
O=c1cc(-c2ccccc2O)oc2c(O)c(O)ccc12 | 10µM* | -4.2% | 12.4 | 2.51µM* | / | /
CCOc1cccc(/C(O)=C2/C(=O)C(=O)N(CCN3CCOCC3)C2c2ccncc2)c1 (centres undefined) | / | -3.3% | / | 22.4µM* | / | /
COc1ccc(/C=C2\CCn3c2nc2cc(C(=O)O)ccc2c3=O)cc1OC | / | / | / | / | -2.5%[46 µM] | /
COc1ccccc1CNC(=O)c1ccc(-c2nc(CN3CCc4ccccc43)c(C)o2)cc1 | / | / | / | / | -19.3%[46 µM] | /
COc1ccc(C(=O)CC2(O)C(=O)N(Cc3ccccc3)c3ccc(Br)cc32)cc1 (centres undefined) | / | / | 3.9 | / | / | /
O=C(CSc1nc(C2CCCCC2)nc2ccccc12)NCc1ccc2c(c1)OCO2 | -6.4% | -1.0% | -14.9 | 20.0% | ? | 23.7
C=C(C)[C@@H]1CCC2(C(=O)O)CC[C@]3(C)[C@H](CC[C@@H]4[C@@]5(C)CCC(=O)C(C)(C)[C@@H]5CC[C@]43C)[C@@H]12 (some centres undefined) | -14.2% | 10.0% | / | 8.1% | ? | -95.3*
O=C(Nc1ccccn1)C(NS(=O)(=O)c1cccc2nsnc12)c1ccccc1 (centres undefined) | 31.6µM* | -0.5% | 3.3 | ? | 18.0% | 70.4
CCOc1ccc(OCC)c(Nc2cc(C)nc3nc(C)nn23)c1 | 0.501µM* | 11.4% | / | 2.7% | -10.7% | 29.5
Cc1ccc2nc(-c3cccnc3)oc2c1 | ? | -6.6% | -1.1 | ? | 3.6% | 6.7
Nc1ccccc1Nc1cc(-c2ccccc2)nn1-c1cccc(Cl)c1 | -7.8% | -0.6% | 2.5 | 6.1% | ? | 1.6

Screens (PubChem BioAssay)
